Hits are enriched below; roughly 3.3% of the tested compounds scored in any of these assays.
CTSL1 counter: Fasciola hepatica cathepsin L1 inhibitors, primary screen, counter-screen for PFM18AAP inhibitor project, biochemical, QFRET, fluorogenic peptide substrate | recombinant F. hepatica cathepsin L1, Z-Leu-Arg-MCA fluorescence | inhibition, % at 5.96 µM | 300,000 compounds, 0.49% hits;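 active means inhibition above the mean of all tested compounds plus 3 SD, set per screening campaign, cut at about 17% in these data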;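 further: 0% = plate median of test compound wells and 100% = 1 µM Z-Phe-Ala-diazomethylketone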
TPT1 inhibitor: Candida albicans TPT1 enzyme inhibitors, primary screen, biochemical, fluorescence polarization. recombinant caTPT1, FP RNA substrate dephosphorylation. inhibition, % at 5 µM. tRNA 2'-phosphotransferase TPT1 (Candida albicans SC5314). 300,000 compounds, 0.81% hits;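 active means inhibition above the mean of all tested compounds plus 3 SD, set per screening campaign, cut at about 24% in these data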;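 further: plate controls were DMSO alone for no effect and ferristatin control at 100 nM for full effect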
PHOSPHO1 inh: PubChem AID 1565 | recombinant PHOSPHO1, absorbance phosphatase assay | 290,000 compounds, 1.1% hits | inhibition, % at 13.3 µM | Phosphoethanolamine/phosphocholine phosphatase (Homo sapiens), Q8TCT1; in the data active means inhibition above about 60%
HNF4A DNA FP: change in binding of human HNF4A to DNA, primary screen, biochemical, fluorescence polarization, FITC-DNA. Hepatocyte nuclear factor 4-alpha (Homo sapiens), P41235. 1 h. activity change, % at 10 µM. 360,000 compounds, 0.3% hits. AID 1224865, 2016; in the data active means activity change above about 30%, passing the limit was not always enough
CendR NRP1 mod: modulators of CendR peptide binding to NRP-1, primary screen, biochemical, fluorescence polarization, uHTS; Neuropilin-1 (Homo sapiens), O14786; FAM-RPARPAR peptide binding to NRP-1; inhibition, % at 25 µM; 360,000 compounds, 0.85% hits;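 active means inhibition or corrected inhibition above about 18%, plus a signal ratio from 0.5 to 1.5, limit read from the data, passing the limit was not always enough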
Target sequence (O14786 whole entry, looked up): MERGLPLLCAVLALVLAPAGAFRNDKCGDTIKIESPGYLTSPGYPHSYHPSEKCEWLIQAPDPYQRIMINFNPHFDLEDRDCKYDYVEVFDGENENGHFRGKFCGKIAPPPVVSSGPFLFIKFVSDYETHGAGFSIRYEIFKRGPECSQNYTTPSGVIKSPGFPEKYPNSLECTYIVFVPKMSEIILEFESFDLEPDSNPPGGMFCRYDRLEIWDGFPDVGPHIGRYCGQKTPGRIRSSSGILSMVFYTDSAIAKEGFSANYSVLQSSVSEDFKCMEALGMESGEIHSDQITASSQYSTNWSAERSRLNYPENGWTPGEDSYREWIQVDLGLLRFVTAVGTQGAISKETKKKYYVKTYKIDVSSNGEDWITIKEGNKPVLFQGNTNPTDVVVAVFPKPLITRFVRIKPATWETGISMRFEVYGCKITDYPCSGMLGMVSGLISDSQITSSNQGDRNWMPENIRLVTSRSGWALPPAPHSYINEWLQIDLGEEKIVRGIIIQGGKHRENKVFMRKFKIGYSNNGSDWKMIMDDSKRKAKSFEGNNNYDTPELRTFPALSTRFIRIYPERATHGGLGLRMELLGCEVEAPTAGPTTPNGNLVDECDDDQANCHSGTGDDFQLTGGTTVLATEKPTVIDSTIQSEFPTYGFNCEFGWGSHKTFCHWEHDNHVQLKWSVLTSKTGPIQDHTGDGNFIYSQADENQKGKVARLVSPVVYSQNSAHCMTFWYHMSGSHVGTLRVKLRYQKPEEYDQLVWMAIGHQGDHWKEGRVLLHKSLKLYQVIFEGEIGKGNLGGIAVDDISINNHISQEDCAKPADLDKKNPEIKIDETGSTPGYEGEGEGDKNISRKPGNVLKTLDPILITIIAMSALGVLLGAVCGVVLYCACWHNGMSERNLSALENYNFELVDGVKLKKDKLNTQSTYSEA
Rpn11 inh: Rpn11 (PSMD14) deubiquitinase inhibitors, primary screen, biochemical, fluorescence polarization, uHTS; 26S proteasome non-ATPase regulatory subunit 14 (Homo sapiens), O00487; human 26S proteasome, Ub4-pepOG fluorescence polarization; 20S core pre-blocked with epoxomicin; inhibition, % at 20 µM; 360,000 compounds, 0.59% hits; AID 588493, 2011;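 active means inhibition at 20 µM, scaled to each plate's controls, above about 33%, limit read from the data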
An asterisk follows results filed as active; · = no result given.

SMILES | CTSL1 counter | TPT1 inhibitor | PHOSPHO1 inh | HNF4A DNA FP | CendR NRP1 mod | Rpn11 inh
COc1ccc(Cl)cc1NC(=O)c1noc(C)c1[N+](=O)[O-] | 2.6 | 2.4 | -6.1 | 0.5 | -5.8 | -10.3
[O-][N+]1=c2ccc(Nc3ccccc3)cc2=NC12CCCCC2 | 19.5* | -6.3 | 8.3 | -4.1 | -0.2 | -13.3
Cc1ccc(OCc2nc(C#N)c(N3CCCCC3)o2)cc1 | 0.3 | 1.1 | 42.1 | 3.3 | 5.9 | 8.9
O=C1COc2ccc(S(=O)(=O)N3CCN(c4cccc(C(F)(F)F)c4)CC3)cc2N1 | 5.6 | -2.2 | 48.8 | -0.8 | -1.0 | -1.1
COc1cc2c(c(O)c1OC)C1Cc3ccc(OC)c(OC)c3CN1CC2 (centres undefined) | · | · | · | 0.1 | -2.6 | 2.6
CN(C)CCOC(c1ccccc1)c1ccccc1 | 3.1 | 2.2 | · | · | -5.3 | -5.9
CCOc1ccc(C(=O)NCC(=O)NCC(c2ccccc2OC)N2CCCC2)cc1 (centres undefined) | -0.8 | 0.3 | · | 3.3 | -13.2 | 5.6
COC(=O)CCC(=O)NC(=S)Nc1sc(C)c(C)c1C(N)=O | -2.1 | -0.3 | 10.3 | -3.1 | -9.7 | 2.4
COCCCNc1nc2c(-c3ccc(Cl)cc3)nnn2c2ccccc12 | -0.7 | -2.3 | -8.6 | 0.9 | -6.3 | 5.8
Cc1ccc(NC(=O)C(C)N2C(=O)C3C4CC(C(Br)C4Br)C3C2=O)cc1 (centres undefined) | 1.7 | -2.8 | 37.9 | -1.7 | 31.9* | -1.5
COC(=O)c1ccc(CC2(C)C(=O)Nc3ccc(-c4cccc(C(F)(F)F)c4)cc32)o1 (centres undefined) | · | · | · | -1.4 | -12.0 | 1.2
O=C(O)CCN1C(=O)c2ccc(NC(=O)c3ccco3)cc2C1=O | 1.8 | 4.6 | 29.2 | -0.8 | 21.0* | 1.2
O=S(=O)(O)c1cc(O)c2cc(Nc3ccccc3)ccc2c1 | · | · | · | -60.4 | 41.9* | -8.2
Cc1ccc(S(=O)(=O)NC(CN2CCOCC2)=NCCNS(=O)(=O)c2ccccc2)cc1 | -5.8 | -1.4 | 14.1 | 2.1 | 35.6* | 0.4
NC1(N)OC(CN2C(=O)c3ccccc3C2=O)CS1 (centres undefined) | 4.3 | 0.3 | 37.5 | 0.6 | -0.8 | -0.7
O=C(Nc1ccc2oc(-c3ccncc3)nc2c1)c1ccccc1 | 2.9 | -2.0 | -9.8 | 3.3 | 0.8 | -8.0
COCCCNC(=O)C1C2C=CC3(CN(Cc4ccc(C)cc4)C(=O)C13)O2 (centres undefined) | 0.0 | -0.5 | 60.1* | -2.0 | -10.0 | 0.7
COc1ccc(Cl)cc1C(=O)Nc1ccncc1 | 2.6 | -0.8 | 12.8 | 3.1 | -14.7 | -2.7
CCCCCCCCN1[C@@H](CC(=O)OCC)c2cc(F)ccc2S1(=O)=O | 0.5 | 1.1 | · | -3.5 | -1.4 | 4.8
OC(C#Cc1ccccn1)c1cccs1 (centres undefined) | 2.2 | -11.5 | 60.5* | -32.3 | 9.2 | -97.3
Cc1coc2c1c(C)cc1oc(=O)c(CC(=O)NCCC(=O)O)c(C)c12 | 0.7 | 1.1 | -12.2 | 1.6 | 19.7* | 3.9
CCN(CC)C(=O)CSc1nc2c(sc(=S)n2CC)c(=O)n1-c1ccccc1 | 1.6 | -0.5 | -2.0 | 7.8 | 5.4 | 4.1
Cc1ccc(-c2csc3nnc(SCC(=O)Nc4nsc(-c5ccccc5)n4)n23)cc1 | 0.7 | -1.4 | 15.2 | 0.2 | -4.6 | 3.0
O=C(OCc1csc(-c2ccccc2)n1)c1cccs1 | 1.2 | 1.4 | 63.2* | -1.0 | -6.9 | -1.3
Cc1ccc(S(=O)(=O)Nc2ccccc2N2CCCCC2)cc1 | · | · | · | -2.4 | 2.3 | -5.9
SMILES | CTSL1 counter | TPT1 inhibitor | PHOSPHO1 inh | HNF4A DNA FP | CendR NRP1 mod | Rpn11 inh
Cc1c(Cl)cnc(NC(=O)COC(=O)[C@H](C)NC(=O)c2ccccc2)c1Cl | · | · | · | -2.0 | 26.2* | -3.2
CSc1nnc([C@@H]2CCCN2C(=O)OC(C)(C)C)o1 | 8.3 | 3.6 | -3.7 | -1.8 | -4.0 | -4.8
Cc1cc(CNC(=O)c2cccnc2Cl)c2ccccc2n1 | 17.5* | -3.3 | -31.1 | -15.2 | -0.9 | -1.5
Clc1ccccc1-c1ccc2ncnc(NCc3ccc4c(c3)OCO4)c2c1 | · | · | · | 0.4 | 22.3* | 2.5
COc1ccc(NC(=S)NC2CC3CCC(C2)N3Cc2ccco2)cc1 (centres undefined) | 2.9 | -0.3 | -15.5 | 0.5 | 20.8* | 6.3
Cc1ccc2c(c1)C(=O)C(=O)N2CC(=O)OC(C)C | 0.9 | -4.5 | -2.9 | -1.2 | 27.4* | -3.6
CCN(c1ccccc1)S(=O)(=O)c1ccc(C(=O)N(CCCN(C)C)c2nc3cc4c(cc3s2)OCO4)cc1 | -7.7 | 0.2 | 4.2 | 4.2 | 22.5* | -1.8
COC(=O)c1ccccc1NS(=O)(=O)c1ccc(NC(C)=O)cc1 | -2.3 | -5.7 | 32.3 | -1.7 | 35.1* | -0.6
COc1ccc(Cc2c(-c3ccc(OC)c(OC)c3)nc3c(C)cc(Br)cn23)c(C)c1 | · | · | · | 12.9 | -11.3 | 12.3
Cc1ccc(-c2nnc(SCC(=O)N3CCCC3)o2)cc1C | -0.2 | -1.7 | 92.4* | 1.2 | 3.6 | -1.9
Cc1nn(C(C)C(=O)NNC(=S)Nc2ccc(F)cc2)c(C)c1[N+](=O)[O-] (centres undefined) | 4.8 | -1.9 | 71.5* | 1.9 | 1.6 | -4.0
CCOc1ccccc1CN1CCN(Cc2cn(C)nc2-c2ccccc2)CC1CCO (centres undefined) | 5.3 | -3.2 | 60.1* | 4.2 | 6.6 | 1.2
COc1ccccc1N(CC(=O)NC1CCCC1)C(=O)CCC(=O)Nc1ccccn1 | -5.7 | -0.9 | 23.7 | -0.4 | 21.4* | 1.5
CC(C)n1cnc2c(Nc3ccc(F)c(Cl)c3)nc(NCCO)nc21 | 1.4 | -3.7 | -13.0 | -13.3 | -7.3 | -7.5
COc1cc(/C=C(\C#N)C(=O)Nc2cccc(C(=O)O)c2)ccc1OCc1ccc(F)cc1 | 3.6 | -0.7 | 16.1 | 1.4 | -28.6 | 5.0
Cc1ccccc1N1C(=O)CC(Sc2nnc(-c3ccccc3)o2)C1=O (centres undefined) | -0.1 | 0.4 | 81.2* | -0.9 | 9.1 | -2.5
CCOc1ncccc1C(=O)N1CCN(c2ccc(C(F)(F)F)cn2)CC1 | -2.5 | -1.3 | 20.1 | 91.0* | -4.1 | -16.6
CC(C)NCC1CCc2cc(CO)c([N+](=O)[O-])cc2N1 (centres undefined) | -2.6 | 0.1 | -1.1 | -0.8 | -3.3 | 3.2
CC(C)[C@@H](C(=O)N[C@@H](CCc1ccc(O)cc1)C(=O)O)N(C)C(=O)[C@H](CO)NC(=O)[C@@H](O)[C@H](N)CCCCCCCCl | · | · | · | -0.3 | -8.3 | -5.6
O=C(OCc1ccc([N+](=O)[O-])cc1)C1CC(=O)N(c2ccccc2)C1 (centres undefined) | -38.1 | -5.4 | 7.8 | 4.2 | 6.8 | -0.1

Screening results from PubChem.
